Screens from PubChem BioAssay.
AID inh: inhibitors of human activation induced cytidine deaminase; AID deamination FRET fluorescence, UDG-coupled, 4 h; Potency, µM (titrated, usually from 115 µM), usual class: inhibitors; 91,000 tested, 0.32% active; also: nearly all actives have a fitted effect of over 25% in size
Target sequence (Q9GZX7 whole entry, looked up): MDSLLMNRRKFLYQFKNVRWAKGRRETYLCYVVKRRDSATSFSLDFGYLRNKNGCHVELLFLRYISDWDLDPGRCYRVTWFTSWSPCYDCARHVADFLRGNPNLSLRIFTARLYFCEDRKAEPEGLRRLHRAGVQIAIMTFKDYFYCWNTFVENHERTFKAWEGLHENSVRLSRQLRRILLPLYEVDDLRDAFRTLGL
UDG counter: UDG inhibition counter-screen; AID 1347430; FRET deamination/UDG coupled assay, UDG read, 4 h; 91,000 tested, 0.14% active; Potency, µM (doses to about 115 µM), most hits filed as inhibitors; also: nearly all actives have a fitted effect of over 65% in size
Hits are given with their value; – = inactive; ? = inconclusive. Only some compounds are listed: those with a hit (about 0.47% of all), similar ones and a draw of the others. Calls follow the shape of the dose curve; as a rule, active = well fitted curve in the direction sought with a large enough effect; inconclusive = small, poorly fitted or top-dose-only effect, or another doubt; inactive = no such curve, though single readings can be large; an effect the other way counts as inactive or inconclusive.

SMILES | AID inh | UDG counter
O=C1CCCC2=C1C(c1ccc(C(F)(F)F)cc1)C1=C(N2)c2ccccc2C1=O (centres undefined) | – | –
CCOc1ccc(-c2nc(CSCC(=O)N3CCN(c4cccc(C(F)(F)F)c4)CC3)c(C)o2)cc1 | 32µM | –
COc1cccc(-c2nc(N3CCCCCC3)c3ccccc3n2)c1O | ? | 89µM
Cc1ccc(NC(=O)COc2ccc(-c3nn(C)c(=O)c4ccccc34)cc2)cc1 | ? | –
CN1C(=O)Cc2cc(S(=O)(=O)CCC(=O)N3CCN(c4ccccc4F)CC3)ccc21 | – | ?
CC(C)(C)C1CCc2c(sc(NC(=O)c3ccccc3F)c2C(=O)NCc2ccco2)C1 (centres undefined) | 11µM | –
COc1ccc(Nc2ncc3c(n2)CCN(Cc2ccc(Br)s2)C3)c(OC)c1 | – | –
COc1cc(C2CC(=O)Nc3n[nH]c(Nc4ccccc4)c32)cc(OC)c1OC (centres undefined) | – | –
CCn1cc(C(=O)NCCc2ccc(OC)c(OC)c2)c(=O)c2cc(S(=O)(=O)N(C)C3CCCCC3)ccc21 | 16µM | –
COc1cc(C(=O)Nc2ccc(OCc3cc(=O)n4cccc(C)c4n3)cc2)cc(OC)c1OC | 22.4µM | –
CCc1ccc(NC(=O)c2sc3ncnc(N(C)C4CCCCC4)c3c2C)cc1 | – | 79µM
CCOc1ccc(-c2nc(CSCC(=O)N3CCN(c4ccc(F)cc4)CC3)c(C)o2)cc1 | – | –
Cc1ccc(S(=O)(=O)N2CCn3cccc3C2c2ccccc2)cc1 (centres undefined) | – | 89µM
O=C(CSc1cccc2cccnc12)NNC(=O)C(c1ccccc1)c1ccccc1 | – | –
Cc1ccc(C)c(C(=O)CSc2nc(-c3ccccc3)nc3c2CCCC3)c1 | – | –
COC(=O)c1sc(N2C(=O)C(=O)/C(=C(/O)c3ccc(C)c(F)c3)C2c2ccccc2F)nc1C (centres undefined) | 79µM | –
CC(C)(C)c1ccc(C2Sc3ccccc3NC3=C2C(=O)c2ccccc23)cc1 (centres undefined) | – | 89µM
Cc1ccccc1COC(=O)c1nn(Cc2ccccc2)c(=O)c2ccccc12 | – | –
c1ccc(CN2CCC(=NNc3nncc4ccccc34)CC2)cc1 | – | –
Cc1ccc(Cl)cc1N1CCN(CCCNC(=O)c2ccc3nc(N4CCCCC4)sc3c2)CC1 | ? | –
CC(C)(C)c1ccccc1NC(=O)CCC(=O)O | – | –
Cc1ccc(C2CCN(C(=O)c3cnn(-c4cccc(Cl)c4)c3C3CCN(C(=O)OC(C)(C)C)CC3)C2)cc1 (centres undefined) | ? | –
CCCOc1ccc(-c2cc(C(F)(F)F)c(C#N)c(SCCC(=O)O)n2)cc1 | 79µM | –
N[n+]1cccc2ccccc21 | – | 1µM
Cc1cccc(N2CCN(C(=O)CCS(=O)(=O)c3ccc4c(c3)CC(=O)N4C)CC2C)c1 (centres undefined) | – | 79µM
SMILES | AID inh | UDG counter
O=C1c2ccccc2C(=O)c2c(NCCc3ccc(O)cc3)ccc(NCCc3ccc(O)cc3)c21 | ? | –
CCCN(C(=O)Cc1nc(-c2ccc(OC)cc2)no1)c1ccccc1C | ? | –
Cc1ccccc1Cc1c(C)nc2nc(SCC(=O)NCCc3ccc(Cl)cc3)nn2c1C | ? | –
COc1ccc(Br)cc1CNC(=O)c1cnc2sc(N3CCCCCC3)nn2c1=O | 18µM | –
CCOc1ccc(CNC(=O)c2sc3ncnc(N(C)C4CCCCC4)c3c2C)cc1 | ? | –
Cc1ccc(C(=O)NC(c2ccc(Cl)cc2)C2CC2)cc1 (centres undefined) | – | –
O=c1n(Cc2cccc(F)c2)c2ccccc2c2nc(-c3ccccc3)nn12 | – | –
CC(C)CC(=O)NCC1CC2c3ccccc3C1c1ccccc12 (centres undefined) | – | –
CCCOc1ccc(-c2nc(C#N)c(NCc3ccco3)o2)cc1 | – | –
Cc1nc2nc(NC(=O)c3ccc(C(C)(C)C)cc3)[nH]n2c(=O)c1Cc1ccccc1 | ? | –
CCN(CC(=O)NCc1cccs1)C(=O)C1CC(=O)N(c2cccc3ccccc23)C1 (centres undefined) | – | –
COc1cc(C(c2c(C)[nH][nH]c2=O)c2c(C)[nH][nH]c2=O)ccc1OC(=O)c1cccc(C)c1 | 22µM | –
COc1ccc(CNC(=O)c2nn(C)c3c2CS(=O)(=O)c2ccccc2-3)cc1 | – | –
CCOC(=O)c1c(C)oc2nc(C)nc(N3CCN(c4ccccc4)CC3)c12 | – | –
CCn1cc(C(=O)NCCc2ccc(OC)c(OC)c2)c(=O)c2cc(S(=O)(=O)N3CCCCCC3)ccc21 | – | –
Cc1ccc(-c2nc(CN3CCCC3c3nnc4ccccn34)co2)cc1 (centres undefined) | – | –
Cc1ccccc1C1/C(=C(\O)c2ccccc2F)C(=O)C(=O)N1c1ccc(CC(=O)O)cc1 (centres undefined) | – | –
Cc1ccc(C(=O)Nc2sc3c(c2C(=O)NCc2ccco2)CCC(C(C)(C)C)C3)cc1 (centres undefined) | – | –
COc1cccc(C(=O)Nc2c(N3CCCC3)c3ccccc3oc2=O)c1 | – | –
